# From PubChem BioAssay AID686979 (National Center for Advancing Translational Sciences (NCATS), 2013)
# Where “and” joins values, the source holds several entries; their conditions need not be identical. Equal entries are not always repeated. Screen size: about 420,000 compounds; about 50,000 (12%) were called active. Inconclusive results (about 26%) are left out. Calls follow the shape of the dose curve; as a rule, active = well fitted inhibition curve with a large enough effect; inconclusive = small, poorly fitted or top-dose-only effect; inactive = flat fitted curve, though single readings scatter. The sample as a whole holds a higher share of actives than the screen did. The source holds several records for some structures; these can differ, active in one and inactive in another.
# Assay: qHTS for Inhibitors of human tyrosyl-DNA phosphodiesterase 1 (TDP1): qHTS in cells in presence of CPT; also: nearly all actives have a fitted effect of over 55% in size
# Settings: chicken DT40 Tdp1-/-;hTDP1 cells + 20 nM CPT, ATP luminescence, 48 h; series mostly up to 46.2 µM; activity change, negative = growth inhibition: at the top concentration
# Excerpt: Human tyrosyl-DNA phosphodiesterase 1 (TDP1) is a novel repair gene, and we propose to use it as a new target for anticancer drug development. TDP1 is not an essential protein, but under treatment with topoisomerase I poison (camptothecin: CPT), TDP1 works as a critical factor for cell survival. To directly identify novel TDP1 inhibitors active in a cellular environment, we have knocked-out the Tdp1 gene in chicken DT40 cells (Tdp1-/-) and generated a complemented counterpart cells that contains a stable transfection of the human TDP1 gene (Tdp1-/-;hTDP1 cells). For the primary screen, Tdp1-/-;hTDP1 cells will be exposed to small molecules in the presence or absence of CPT, and their growth kinetics will be evaluated after 48 hours by measuring ATP activity. […] The hit compounds will then be evaluated in the presence or absence of CPT using Tdp1-/- cells. […] In tertiary assays, biochemical gel-based assays will be used to assess whether the hit compounds specifically target TDP1. To this end, we have screened this cell line against the MLSMR in two primary screens. In one screen we add CPT and in the other we screen in the absence of CPT; this AID represents the screen where CPT was present. NIH Chemical Genomics Center [NCGC] NIH Molecular Libraries Probe Centers Network [MLPCN] MLPCN Grant: MH095538 Assay Submitter (PI): Yves Pommier, NCI
# DT40-hTDP1 cells with 20 nM Camptothecin (add 20 microL of 1 mM CPT stock in 1 L of cell culture medium) were dispensed at 400 cells/5microL/well in tissue culture treated 1536-well white wall/solid bottom assay plates (Greiner Bio-One North America, NC, U.S.A.) using a Multidrop Combi 8 channel dispenser (Thermo Fisher, Waltham, MA, USA). 23 nL compounds and controls were transferred using the pin tool (Kalypsys, San Diego, CA, USA) to the assay plates. The assay plates were then incubated at 37 masculineC for a minimum 48 hr. Three microL of Cell Titer Glo solution was added to the plates and incubated at RT in dark for 30 min. Luminescence was read using ViewLux (Perkin Elmer) with 1 sec exposure slow speed, high gain and 2x binning.
# % is scaled to controls: 0 for no effect and ±100 for the full control effect; potency is read from the fitted curve at half-maximal effect.
Structure (SMILES),"activity change, negative = growth inhibition",Potency
COCCn1cnc2c1c(=O)n(CC(=O)NN)c(=O)n2Cc1ccccc1,-19.6% (inactive),
C/C(=N\NC(=O)c1cccc([N+](=O)[O-])c1)c1cccnc1,3.86% (inactive),
Cc1ccc(/C=N/NC(=O)Cn2nc(C)c(Br)c2C)o1,-14.3% (inactive),
COc1cccc(C(=O)Nc2ccc(N3CCCC3)cc2)c1,,9.2 µM (active)
COCCCNC(=O)c1c(NC(=O)c2cc(=O)c3cc(C)c(C)cc3o2)sc2c1CCCC2,-17.6% (inactive),
CC(C)CC(=O)Nc1ccc(Cc2ccncc2)cc1,-22.1% (inactive),
O=C(c1ccccc1)c1ccc(OCC(O)CN2CCCC2)cc1 (configuration not stated),-0.0362% (inactive),
O=C(NCCCO)C(=O)Nc1c2c(nn1-c1ccc(F)cc1)CSC2,-6.22% (inactive),
COCCNC(=S)N(CCc1c(C)[nH]c2ccc(C)cc12)Cc1cccnc1,-23.2% (inactive),
CC(Oc1cccc(Cl)c1)C(=O)NC1CC(C)(C)NC(C)(C)C1 (configuration not stated),3.12% (inactive),
COc1ccc(CCNC(=O)c2cnc3sc(N4CCCCCC4)nn3c2=O)cc1OC,,11.6 µM (active)
NS(=O)(=O)c1ccc(CCNC(=O)CNC(=O)Cc2ccccc2)cc1,9.87% (inactive),
COc1ccc(CC(=O)Nc2ccc3c(c2)CCC3)cc1S(=O)(=O)N1CCOCC1,-14.9% (inactive),
O=[N+]([O-])c1ccccc1NCc1ccccc1Cl,12.7% (inactive),
COc1ccc(S(=O)(=O)NC(CC(=O)NCc2ccccc2OC)c2ccco2)cc1 (configuration not stated),-22.8% (inactive),
Cc1ccc(-c2cc(N)n(Cc3cccc(Cl)c3)n2)cc1,-22.3% (inactive),
CC(=O)NS(=O)(=O)c1ccc(N/C(N)=N/c2nc(C)cc(C)n2)cc1,6.33% (inactive),
CN(C(=O)c1ccc2c(c1)N(Cc1cccc(Cl)c1)C(=O)c1ccccc1S2=O)C1CCCCC1 (configuration not stated),,18.4 µM (active)
O=C(c1cn(-c2ccccc2)nc1-c1cc2ccccc2oc1=O)N1CCOCC1,7.05% (inactive),
CCN(C(=O)Nc1cccc2ccccc12)c1ccccc1,,23.1 µM (active)
COc1ccccc1CSc1nc2ccccc2[nH]1,-20.9% (inactive),
CN1CCC(N(C)S(=O)(=O)c2ccc(NC(=O)c3cccc(C#N)c3)cc2)CC1,-9.95% (inactive),
CC(=O)NCc1ccc(-c2csc(NC(=O)CCCc3nc4ccccc4c(=O)[nH]3)n2)cc1,-23.3% (inactive),
N#CCCN(C(=O)COC(=O)c1ccc2c(c1)OCCO2)c1ccccc1,-0.784% (inactive),
Cc1ccnc(SC2CC(=O)N(c3ccccc3)C2=O)n1 (configuration not stated),-4.69% (inactive),
CCc1c(C)nc2cc(C)[nH]n2c1=O,-3.18% (inactive),

Structure (SMILES),"activity change, negative = growth inhibition",Potency
COc1ccc(CNC(=O)CN2C(=O)c3ccccc3S2(=O)=O)cc1,-0.378% (inactive),
CCCC(=O)Nc1nc2ccc(NC(=O)c3cccnc3)cc2s1,,9.2 µM (active)
COc1ccc(Cl)cc1C(=O)OCC(=O)NCc1cccs1,-0.547% (inactive),
CCN(CC)CCCN1C(=O)C(=O)/C(=C(/O)c2c(C)nc3ccccn23)C1c1ccc(C)o1 (configuration not stated),-12.8% (inactive),
CC(C)Cc1nnc(NC(=O)CN2C(=O)NC3(CCCCC3)C2=O)s1,-7.33% (inactive),
O=C(NCCS(=O)(=O)NCc1ccc(F)cc1)c1ccccc1,-16.7% (inactive),
COc1ccc(CNC(=O)C(NS(=O)(=O)c2cccc3nsnc23)C(C)C)cc1 (configuration not stated),7.46% (inactive),
CC(=O)N1CCN(C(=O)Nc2cccc(C(F)(F)F)c2)CC1,-2.53% (inactive),
COc1ccc(S(=O)(=O)N2CCC(C(=O)N3CCCC3)CC2)cc1C,-14.2% (inactive),
COc1cc(C(=O)N(Cc2ccc(C(C)C)cc2)C2CCS(=O)(=O)C2)cc(OC)c1OC (configuration not stated),-0.678% (inactive),
O=C(c1cn2ccccc2n1)N1CCc2c([nH]c3ccccc23)C1c1ccccn1 (configuration not stated),-7.37% (inactive),
Cc1csc(=Nc2ccccc2)n1CCO,-1.39% (inactive),
COc1cccc(CN2CCNC(=O)C2CC(=O)N(C)CCc2ccccn2)c1 (configuration not stated),10.9% (inactive),
Cc1occc(=O)c1OCc1c(Cl)cccc1Cl,-17.7% (inactive),
COc1ccc(C(=O)NCCNc2ccc([N+](=O)[O-])cn2)cc1,-12.2% (inactive),
O=C(NC(=S)Nc1ccccc1N1CCCCC1)c1ccc(F)cc1,-10.6% (inactive),
Cn1c(Cc2cccc3ccccc23)nnc1SCC(=O)N1CCN(c2cccc(Cl)c2)CC1,,23.1 µM (active)
CC(C)c1nnc(NC(=O)COC(=O)/C=C/c2ccc([N+](=O)[O-])cc2)s1,-4.05% (inactive),
Cc1c(OC(C)C(=O)N[C@@H](Cc2ccccc2)C(=O)O)ccc2c3c(c(=O)oc12)CCCC3 (some centres not stated),2.76% (inactive),
Cc1cccc(N2CCN(c3ccc(C(=O)O)cc3NC(=O)c3ccccc3F)CC2C)c1 (configuration not stated),,23.1 µM (active)
Cc1ccc(CNC(=O)C2(C(F)(F)F)C/C(=C\Cc3ccccc3)CCCO2)o1 (configuration not stated),,16.4 µM (active)
Cc1c(NC(=O)c2cc(=O)c3ccccc3o2)c(=O)n(-c2ccccc2)n1C,,inactive
COc1cccc(-c2cc3nc4c(c(N5CCC6(CC5)OCCO6)n3n2)CCCC4)c1,,23.1 µM (active)
COc1ccccc1N(CC(=O)N/N=C(\C)c1ccccc1O)S(=O)(=O)c1ccc(C)cc1,-94.3% (inactive),
CCOC(=O)c1ccc(-c2ccc(/C=C(\C#N)C(=O)Nc3ccc(C)cc3)o2)cc1,,9.2 µM (active)
Cc1ccc(C(=O)Nc2nc(-c3ccccc3)ns2)cc1,3.18% (inactive),

Structure (SMILES),"activity change, negative = growth inhibition",Potency
COc1cc(SC)ccc1C(=O)NCCOc1ccccc1Cl,-24.1% (inactive),
CC(OC(=O)CN1C(=O)c2ccccc2C1=O)C(=O)c1ccccc1 (configuration not stated),-3.02% (inactive),
COc1cc(Nc2nc(-c3ccc(OC)c(OC)c3)nc3ccccc23)cc(OC)c1,,5.8 µM (active)
Nc1nnc(SCC(=O)OCc2ccc(Cl)c(Cl)c2)s1,-26.2% (inactive),
O=C(Cc1ccccn1)c1ccc(O)cc1O,-7.64% (inactive),
COc1ccc(Cc2nc3ccc(C(=O)N4CCC(N(C)C)C4)cc3o2)cc1 (configuration not stated),11.1% (inactive),
O=C(COCc1cc(-c2ccc3c(c2)OCO3)on1)N1CCN(c2cccc(Cl)c2)CC1,,inactive and 18.4 µM (active)
CCOC(=O)c1ccc2[nH]c(C)c(CN3CCN(C)CC3)c(=O)c2c1,12.7% (inactive),
CCN(CC)C(=O)CSc1nc2ccccc2n1CC(=O)N1CCN(c2ccccc2OC)CC1,-26.7% (inactive),
CCc1ccccc1NC1c2ccccc2C(=O)N1c1cccnc1 (configuration not stated),-23% (inactive),
O=C(NCC(c1ccc(Cl)cc1)N1CCOCC1)c1ccccc1F (configuration not stated),,16.4 µM (active)
COC(=O)c1cc(NC(=O)Cc2ccccc2[N+](=O)[O-])ccc1Cl,-7.47% (inactive),
CCc1nc2ccc(C(=O)N3CCN(S(=O)(=O)CC)CC3)cn2c1N(C=O)CCC(C)C,-12.8% (inactive),
CCOC1CS(=O)(=O)CC1OCC (configuration not stated),-5.04% (inactive),
COc1ccc(NS(=O)(=O)c2ccc(N3CCOCC3)c(NC(=O)/C=C/C(=O)O)c2)cc1,-24.2% (inactive),
COc1ccccc1C1/C(=C(/O)c2ccc(C)cc2)C(=O)C(=O)N1Cc1ccco1 (configuration not stated),11.9% (inactive),
C=CCN1CCN(c2ccncc2S(=O)(=O)N2CCN(C)CC2)CC1,12.7% (inactive),
O=S(=O)(NCCCN1CCOCC1)c1ccc(F)c(Cl)c1,-21.1% (inactive),
CCOC(=O)[C@]12CCC=C1N(CCC1=CCCCC1)C(=O)[C@H](CC(=O)NCc1ccc(C)o1)C2,,16.4 µM (active)
CCOC(=O)C1CCCN(C(=O)c2cccc3ccccc23)CC1 (configuration not stated),5.97% (inactive),
Cc1ccc2c(c1)N(C(=O)Nc1ccc(Br)cc1F)CCO2,2.15% (inactive),
O=C(NCCc1cccc(F)c1)C1CC(O)CN1C(=O)Nc1ccccc1 (configuration not stated),-13.5% (inactive),
Cc1cc(NC(=O)c2cc3ccccc3o2)no1,3.53% (inactive),
Cc1ccc(S(=O)(=O)N(C)C)cc1NC(=O)C(C)OC(=O)c1ccc2ccccc2n1 (configuration not stated),-5.45% (inactive),
CCOCCc1nn2c(=O)cc(CSCC(=O)Nc3cccc(C)c3C)nc2s1,-13.4% (inactive),
Cc1ccc2c(cnn2C(=O)CCC(=O)NC2CCCC2)c1,0.0617% (inactive),

Structure (SMILES),"activity change, negative = growth inhibition",Potency
CCOc1ccc(NC(=O)CCC(=O)N2CC(C)Oc3ccc(C)cc32)cc1 (configuration not stated),,25.9 µM (active)
O=C(O)CCN(Cc1ccccc1)S(=O)(=O)c1c(Cl)cccc1Cl,-12.6% (inactive),
COc1cc(OC)cc(C(=O)NCC(=O)OCc2csc(-c3ccccc3)n2)c1,,16.4 µM (active)
Clc1ccc(-c2ncc3ccccn23)c(Cl)c1,24% (inactive),
CCC(=O)Nc1ccc(C)cc1-c1nc2ccccc2n(Cc2ccccc2)c1=O,-11.9% (inactive),
Nc1nnc(SCC(=O)Nc2ccc3nc(SCC(=O)Nc4ccccc4)sc3c2)s1,,13 µM (active)
Cc1cc(NC(=O)c2ccc(-c3ccc(Cl)cc3)o2)cc(-c2nc3ncccc3o2)c1O,0.843% (inactive),
COc1ccccc1N1CCN(C(=O)c2cc(=O)c3cc(C)ccc3o2)CC1,,14.6 µM (active)
CCCc1ccc(OCC(O)CN2CCN(CCO)CC2)cc1 (configuration not stated),6.86% (inactive),
CCOC(=O)c1ccccc1NC(=O)COC(=O)CCC(=O)N1CCOCC1,6.01% (inactive),
COc1ccc(-n2c(C)nc3c(cnn3-c3ccccc3)c2=O)cc1,,29.1 µM (active)
COc1ccc(CCNS(=O)(=O)c2cn(C)nc2C)cc1,-18.1% (inactive),
CCOC(=O)N1CCC(N2Cc3cccc(C(=O)Nc4ccc(S(=O)(=O)N(CC)CC)cc4)c3C2=O)CC1,-18.8% (inactive),
CCOc1ccc2ccccc2c1/C=N/NC(=O)c1c(C)cc(C)[nH]c1=O,10.1% (inactive),
Cc1ccc2nc(S(=O)(=O)O)[nH]c2c1,-1.52% (inactive),
Nc1ccc(C(=O)N2CCN(S(=O)(=O)c3ccc(Cl)cc3)CC2)cc1[N+](=O)[O-],-66.4% (inactive),
COCCCNC(=O)CCc1nc2cccnc2n1Cc1ccc(OC)cc1,-3.73% (inactive),
CC(=O)Nc1ccc(S(=O)(=O)Nc2nc(-c3ccc(C(C)(C)C)cc3)cs2)cc1,-4.81% (inactive),
CC(CNC(=O)c1ccc(Br)o1)NC(=O)c1ccc(Br)o1 (configuration not stated),,8.2 µM (active)
COc1ccc(-c2cc(=O)oc3cc(OCC(=O)N(C)C4CCS(=O)(=O)C4)ccc23)cc1 (configuration not stated),-10.4% (inactive),
COc1ccc(OC)c(/C=C/C(=O)OCC(=O)Nc2ccc3c(c2)OCCO3)c1,,20.6 µM (active)
COc1ccc2c(CC(=O)NNC(=O)c3ccccc3F)coc2c1,-0.595% (inactive),
CC(=O)N1CCc2cc(Br)cc(S(=O)(=O)CCC(=O)NCCc3ccc(Cl)cc3)c21,-6.18% (inactive),
Cc1ccc(N=Nc2c(C)[nH]n(-c3ccccc3)c2=O)cc1,-17.8% (inactive),
